Reference: PubChem BioAssay (NCATS)
Results filed as inconclusive are left out. Where a call stands in place of a potency, no number is given. The source made the active and inactive calls. Calls follow the shape of the dose curve; as a rule, active = well fitted cell-killing curve with a large enough effect; inconclusive = small, poorly fitted or top-dose-only effect, or effect the other way; inactive = no such curve, though single readings can be large or run the other way.

test: qHTS of pediatric cancer cell lines to identify multiple opportunities for drug repurposing: Confirmatory screen for LAN-5 cells (AID 1347113); conditions: LAN-5 neuroblastoma cell viability; series mostly up to 45.9 µM; also: nearly all actives have a fitted effect of over 65% in size
Source text: Drug repurposing or repositioning has been offered as a strategy for drug development in oncology programs. This approach has special potential for childhood cancers and other rare or orphan diseases, where the expected return on new drug development has been a disincentive to pharmaceuticals.
In this project we exploit the poly-pharmacology of drugs to discover new indications via phenotypic screening of a panel of 19 well-characterized cell lines derived from solid tumors seen in children and adolescents. The goal is to identify approved drugs with previously unrecognized anticancer properties that has the potential to reveal new mechanisms and biological processes involved in carcinogenesis or drug resistance. We employed a titration-based paradigm (quantitative high-throughput screening or qHTS), where all compounds were tested at multiple concentrations for their effect on cell viability. Concentration-response curves (CRCs) were derived directly from the primary screen, and both potency and efficacy values were used to identify compounds with robust bioactivity profiles. We screened the NIH Chemical Genomics Center (NCGC) Pharmaceutical Collection (NPC) and Mechanism Interrogation Plate (MIPE) small molecule collections of approved and investigational compounds against these cell lines; and measured metabolically active cells after 48 hours of compound treatment as a proxy for cell viability.
Assay Submitter: Nathalia J. Martinez, National Center for Advancing Translational Sciences, National Institutes of Health, Rockville, MD, USA; email: natalia.martinez@nih.gov
[1] Shen, M et al. Quantitative high-throughput phenotypic screening of pediatric cancer cell lines identifies multiple opportunities for drug repurposing. Oncotarget 2017 Dec 19;9(4):4758-4772. PMID 29435139.
The cells were obtained from University of North Carolina (UNC), Pediatric Preclinical Testing Program (PPT), and Coriell Institute (CI).
qHTS cell viability assay:
Cells were assayed in growth media at a density of 500-1,000 cells/well. Five microliters of cells were dispensed into 1,536-well, white, solid-bottom, TC-treated plates (Greiner Bio One) using a multidrop dispenser and incubated at 37 degrees C, 5% CO2, under a humidified atmosphere for 5 hours. Twenty-three nanoliters of compounds and controls (neutral control DMSO or positive control bortezomib at final concentration of 2.3 µM) were subsequently transferred by Kalypsys pintool. For primary screens, the MIPE collection was tested at 11-point dilutions (final concentrations range from 0.78 nM to 46 µM) and the NPC collection at 8-point dilutions (final concentrations range from 0.59 nM to 46 µM). Compounds tested in follow-up screens were assayed at 11-point dilutions. Cells were incubated for 48 hours, followed by addition of 3 µL of CellTiter-Glo (Promega). After a 15 min incubation at room temperature, samples were analyzed for luminescence intensity using a ViewLux High-throughput CCD imager equipped with clear filters.
Potency is read from the fitted curve at half-maximal effect.

| SMILES | Potency |
| --- | --- |
| C=C1C(=O)[C@@]23C(CC[C@@H]1[C@H]2O)[C@@]12CO[C@]3(O)[C@@H](O)[C@@H]1C(C)(C)CC[C@@H]2O (stereo partly specified) | 4.14 µM (active) |
| CCOc1ccc(Nc2nc(-c3c(C)nc4ccccn34)cs2)cc1 | 1.47 µM (active) |
| COc1cc(N2CCC(N3CCN(C)CC3)CC2)ccc1Nc1ncc(Cl)c(Nc2ccccc2S(=O)(=O)C(C)C)n1 | 0.185 µM (active) |
| COc1ccc(-c2nc(N3CCOCC3)c3sc(CN(C)c4ncc(C(=O)NO)cn4)cc3n2)cn1 | 0.465 µM (active) |
| O=C1NC(=O)C(=Cc2ccc3c(c2)OC(F)(F)O3)S1 | inactive |
| CO[C@H]1C=CC=C(C)C(=O)NC2=CC(=O)C(NCCN(C)C)=C(C[C@@H](C)C[C@H](OC)[C@@H](O)[C@@H](C)C=C(C)[C@@H]1OC(N)=O)C2=O | inactive |
| CC1(C)S[C@H]2[C@H](NC(=O)[C@@H](N)c3ccc(O)cc3)C(=O)N2[C@@H]1C(=O)O | inactive |
| CC(=O)O[C@]1(C(C)=O)CC[C@@H]2[C@@H]3C[C@H](C)C4=CC(=O)CC[C@]4(C)[C@H]3CC[C@@]21C | inactive |
| CN(C)C1CCN(C(=O)c2ccc(NC(=O)Nc3nc(N4CCOCC4)nc(N4CCOCC4)n3)cc2)CC1 | 0.261 µM (active) |
| O=C1c2ccccc2-[n+]2ccc3c([nH]c4ccccc43)c21 | 0.827 µM (active) |
| CC1(C)CCC(CN2CCN(c3ccc(C(=O)NS(=O)(=O)c4ccc(NCC5CCOCC5)c([N+](=O)[O-])c4)c(Oc4cnc5[nH]ccc5c4)c3)CC2)=C(c2ccc(Cl)cc2)C1 | 5.85 µM (active) |
| CCc1ccc(OCc2ccccc2C(=O)Nc2ccc3nc(C)cc(N)c3c2)cc1 | 7.37 µM (active) |
| CC(=O)Oc1cc2c(s1)CCN(C(C(=O)C1CC1)c1ccccc1F)C2 (stereo unspecified) | inactive |
| CC(C)(C(=O)NCC(F)(F)C(F)(F)F)C(=O)N[C@@H]1C(=O)Nc2ccccc2-c2ccccc21 | inactive |
| CN[C@@H](C)C(=O)N[C@H]1CN(C(=O)CC(C)C)CC[C@H]2CC[C@@H](C(=O)NC(c3ccccc3)c3ccccc3)N2C1=O | inactive |
| COc1ncc(-c2ccc3nccc(-c4ccnnc4)c3c2)cc1NS(=O)(=O)c1ccc(F)cc1F | 0.0737 µM (active) |
| CC[C@]1(O)C[C@@H]2CN(CCc3c([nH]c4ccccc34)[C@@](C(=O)OC)(c3cc4c(cc3OC)N(C)[C@H]3[C@@](O)(C(=O)OC)[C@H](OC(C)=O)[C@]5(CC)C=CCN6CC[C@]43[C@@H]65)C2)C1 | 2.33 µM (active) |
| CC(=NNC(=S)N1CCC1)c1ccccn1 | inactive |

| SMILES | Potency |
| --- | --- |
| NC1=N[C@@]2(c3cc(NC(=O)c4ccc(F)cn4)ccc3F)COC[C@@H]2CS1 | inactive |
| CC(C)n1nc(-c2ccc3oc(N)nc3c2)c2c(N)ncnc21 | 0.131 µM (active) |
| CC1(C)CCC[C@@]2(C)[C@@H]1CC[C@@]1(C)OC(=O)C[C@H]21 | inactive |
| O=C(O)c1ccc(-c2c[nH]c3ncc(-c4ccccc4)cc23)cc1C1CCCC1 | inactive |
| Cc1[nH]c(C=C2C(=O)Nc3ccc(S(=O)(=O)Cc4c(Cl)cccc4Cl)cc32)c(C)c1C(=O)N1CCC[C@H]1CN1CCCC1 | 9.27 µM (active) |
| CC(=O)Nc1ccc([C@H](C)C(=O)Nc2ncc(C(C)C)s2)cc1 | 3.69 µM (active) |
| CC1(C)O[C@H]2C[C@@H]3[C@H]4CCC5=CC(=O)C=C[C@]5(C)[C@@]4(F)[C@@H](O)C[C@]3(C)[C@]2(C(=O)CO)O1 | inactive |
| CC[C@]1(O)C[C@@H]2CN(CCc3c([nH]c4ccccc34)[C@@](C(=O)OC)(c3cc4c(cc3OC)N(C=O)[C@@H]3C45CCN4CC=C[C@](CC)([C@H]45)[C@@H](OC(C)=O)[C@]3(O)C(=O)OC)C2)C1 (stereo partly specified) | inactive |
| COc1cc2ncnc(Nc3ccc(F)c(Cl)c3)c2cc1OCCCN1CCOCC1 | 33.9 µM (active) |
| Nc1ncnc2c1ncn2[C@@H]1O[C@@H](CO)[C@H](O)[C@H]1O | inactive |
| NS(=O)(=O)c1cccc2c1C(=O)c1cccc(O)c1C2=O | 1.85 µM (active) |
| O=C(Nc1cccc(Br)c1)c1cccc(S(=O)(=O)N2CCCCCC2)c1 | inactive |
| COc1ccc2c(Oc3ccc(NC(=O)c4c(C)n(CC(C)(C)O)n(-c5ccccc5)c4=O)cc3F)ccnc2c1 | inactive |
| CC1(C)CCC2=C(O1)c1ccccc1C(=O)C2=O | 9.27 µM (active) |
| CO[C@H]1C(=O)[C@]2(C)[C@@H](OC)C[C@H]3OC[C@@]3(OC(C)=O)[C@H]2[C@H](OC(=O)c2ccccc2)[C@]2(O)C[C@H](OC(=O)[C@H](O)[C@@H](NC(=O)OC(C)(C)C)c3ccccc3)C(C)=C1C2(C)C | inactive |
| OC[C@H]1O[C@@H](n2cnc3c2NC=NC[C@@H]3O)C[C@H]1O | inactive |
| O=C1C(Cl)=C(NCCN2CCOCC2)C(=O)c2ncccc21 | 2.93 µM (active) |
| O=c1cc(-c2ccc(O)cc2)oc2cc(O)cc(O)c12 | inactive |
